Giardia FBPA inh = inhibitors of Giardia lamblia fructose-1,6-bisphosphate aldolase; purified Giardia FBPA; Potency, µM (titrated, usually from 59.6 µM), for the others: top-dose activity, negative = inhibition, usual class: inhibitors; 290,000 compounds, 0.71% hits; further: potency means the concentration at half of the fitted maximal effect; nearly all actives have a fitted effect of over 55% in size
Target sequence (A8B2U2 whole entry, looked up): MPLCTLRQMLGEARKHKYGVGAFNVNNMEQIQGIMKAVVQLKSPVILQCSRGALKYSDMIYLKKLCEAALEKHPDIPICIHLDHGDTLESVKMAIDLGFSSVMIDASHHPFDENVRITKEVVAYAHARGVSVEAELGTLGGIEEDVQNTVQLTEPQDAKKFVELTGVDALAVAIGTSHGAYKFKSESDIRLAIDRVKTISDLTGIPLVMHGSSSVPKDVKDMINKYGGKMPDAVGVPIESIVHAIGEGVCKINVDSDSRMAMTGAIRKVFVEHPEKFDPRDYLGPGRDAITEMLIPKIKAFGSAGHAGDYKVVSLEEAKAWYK
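40 nM FBPA preincubated 10 min at RT with compound (up to 57.5 uM final), then substrate plus GAPDH/TPI/NAD/arsenate coupling and diaphorase/resazurin added. Fluorescence read after 20 min at RT, 525/598 nm.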
Pf growth 48h = P. falciparum growth inhibition at 48 hours (one generation); P. falciparum luciferase growth in erythrocytes, 48 h; Potency, µM (doses to about 28.7 µM), inactives show at the top dose activity change, negative = inhibition, hits mostly inhibitors; 310,000 compounds, 5.9% hits; AID 504832; further: potency means the concentration at half of the fitted maximal effect
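In quantitative HTS format, infected erythrocytes bearing luciferase-reporter parasites were treated for a single generation at 37 C. Luminescence after adding detection reagent served as the growth measure.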
HCMV antiviral = blocks human cytomegalovirus replication. HFF cells, HCMV-luciferase reporter, 72 h; active compounds read low. activity change, negative = inhibition, % at 57.5 µM. 410,000 compounds, 4.5% hits; in the data active means activity change below about -60%; inconclusive means no clear call, values can overlap the other calls; inactive means above about -39%
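Compounds were evaluated in HFFs infected with an HCMV luciferase reporter virus (MOI 1 PFU/cell). Luciferase in lysates collected 72 h post infection served as the replication measure.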
Sm TGR block = S. mansoni TGR enzyme inhibition | Q962Y6 | purified TGR, DTNB reduction, TNB absorbance 405 nm | Potency, µM (top dose mostly 114 µM), for inactives: top-dose activity change, negative = inhibition, usual class: inhibitors | 360,000 compounds, 3% hits; further: potency means the concentration at half of the fitted maximal effect; nearly all actives have a fitted effect of over 60% in size
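TGR 20 nM + NADPH 100 uM (dispensed conc.), cpd preinc 15 min RT; start with NADPH (500 uM addition) then DTNB (15 mM addition). Kinetic TNB absorbance, 405 nm filter. Four-parameter Hill fit across titration.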
Pf growth 96h = P. falciparum growth inhibition at 96 hours | P. falciparum luciferase reporter growth, 96 h | Potency, µM (doses to about 28.7 µM), inactives show at the highest dose activity change, negative = inhibition, usual class: inhibitors | 320,000 compounds, 6.9% hits | AID 504834; further: potency means the concentration at half of the fitted maximal effect
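96 h incubation, 37 C, 5% CO2, of luciferase-reporter P. falciparum-infected RBCs (2% hematocrit, 0.05% parasitemia final) with test compounds; endpoint luminescence.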
Starred values were filed as active, the others as inactive; ? = inconclusive; nt = no result given; [ ] = remark or other dose. Compounds with a hit are over-represented: about 14% of the library has one in this group of screens. Unless noted, the call rests on the fitted dose curve; in most records, active means well fitted curve in the direction sought with a large enough effect; inconclusive means small, poorly fitted or top-dose-only effect, or another doubt; inactive means no such curve, though single readings can be large; an effect the other way counts as inactive or inconclusive. On the % scale 0 is the no-effect control and ±100 the full control effect.

SMILES	Giardia FBPA inh	Pf growth 48h	HCMV antiviral	Sm TGR block	Pf growth 96h
COc1ccc(-c2[nH]ncc2CN(C)Cc2nonc2C)c(OC)c1	0%	9%	20	4%	10µM*
CC(C)(C)c1oc(C(=O)O)cc1CN1CCOCC1	-9%	-2%	0	-4%	67%
COC(=O)c1cnn(-c2ccc(C(=O)Nc3cccc(C(C)=O)c3)cc2)c1N	nt	?	-6	4%	?
c1cc2c(cc1-c1[nH]ncc1CN1CC3C[C@@H]4CC1C[C@H](C3)C4)OCO2	?	?	-69*	1%	?
C=CCn1c(N)cc(=O)nc1SCC(=O)N1CCN(c2ccc(F)cc2)CC1	-3%	-16%	-6	28µM*	18%
CC(C)c1ccc(CNCCCSc2ncccn2)cc1	-16%	5%	-16	-21%	13µM*
Cc1ccc(S(=O)(=O)N2CN(Cc3ccco3)c3nc4ccccc4nc32)cc1	-14%	?	?	22µM*	?
CCOC(=O)c1c(NC(=S)NCc2ccccc2)sc2c1CCN(C(=O)OCC)C2	-5%	12µM*	50	0%	5.9µM*
COc1ccc2oc(C(=O)NCc3ccccc3CN3CCCC3)c(C)c2c1	nt	12µM*	-26	-10%	?
COc1cc(NC(=O)CCN2CCN(c3ccccc3OC)CC2)cc(OC)c1	nt	nt	38	nt	nt
O=C(NS(=O)(=O)Nc1ccccc1)C1=C(N2CCCC2)COC1=O	nt	nt	-21	nt	nt
O=[N+]([O-])c1c(NCCCO)cc(Sc2nc3ccccc3s2)c2nonc12	?	0%	nt	-8%	34%
COc1ccc(-c2[nH]ncc2CN(C)C(C)c2ccon2)c(OC)c1 (centres undefined)	4%	0%	-3	-3%	?
O=[N+]([O-])c1ccccc1S(=O)(=O)N1CCN(c2ccccc2)CC1	-1%	10%	-1	6%	0%
CCOC(=O)/C(=N/Nc1ccccc1)N1CCCc2ccccc21	-27%	15µM*	-63*	7%	?
CC(C)n1c(SCC(=O)N2CCCC2)nc2c1c(=O)n(C)c(=O)n2C	-1%	?	-1	7%	-28%
COCCNC(=S)N1CCc2cc(OC)c(OC)cc2C1COc1ccc(F)cc1 (centres undefined)	-7%	?	18	8%	35%
COc1cc(-c2[nH]ncc2CN(C)Cc2nonc2C)cc(OC)c1OC	4%	?	-4	-27%	1.7µM*
COc1cc(C)ccc1OCCCOc1cc(C)ccc1Cl	nt	nt	15	nt	nt
O=C(c1cccs1)N1CCCC(c2nc3c(nnn3Cc3cccc(Cl)c3)c(=O)[nH]2)C1 (centres undefined)	11%	?	0	-2%	9%
CC1CCN(c2nc(CN3CCCCC3)nc3scc(-c4ccccc4)c23)CC1	12%	2.3µM*	?	-2%	1.5µM*
CCCCN(C)C(=O)c1ccc(Nc2nc(C(N)Cc3ccc(C(F)(F)F)cc3)cs2)nc1 (centres undefined)	nt	nt	-76*	nt	nt
O=C(NCc1ccccc1)c1nc(S(=O)(=O)Cc2ccc(F)cc2)ncc1Cl	nt	nt	-98*	5µM*	nt
CCCCc1nnc(NC(=O)CN2C(=O)NC3(CCCCC3)C2=O)s1	-2%	10%	-4	3%	-2%
Cc1ccc(CN2CCN(Cc3cnn(-c4ccc(F)cc4)c3)CC2CCO)o1 (centres undefined)	0%	-16%	8	-19%[57.1 µM]	?
SMILES	Giardia FBPA inh	Pf growth 48h	HCMV antiviral	Sm TGR block	Pf growth 96h
O=C(Nc1cccc(S(=O)(=O)NC2=NCCC2)c1)c1cc(-c2ccco2)nc2ccccc12	-29%	?	8	18µM*	?
Cc1ccc(CSCC(=O)Nc2ccc(N3CCOCC3)cc2N2CCOCC2)cc1	nt	5.2µM*	-36	-7%	?
CN(Cc1ccc(F)cc1)C(=O)c1ccc2c(c1)NC(=O)CS2	5%	-8%	-27	3%	?
COc1ccc(S(=O)(=O)Nc2c(C)cc(C)cc2C)c2cccnc12	4%	23%	-62*	2%	-19%
CCOc1ccc(-c2nnn(CC(=O)NCc3ccc(F)cc3)n2)cc1OCC	0%	2%	52	10%	?
Cc1cc(-c2ccc(C)c(S(=O)(=O)NCC3CCN(Cc4cccc(F)c4)CC3)c2)on1	1%	9.3µM*	0	-1%	?
CCOc1ccc(NC(=O)c2cc(OC)nc3ccccc23)cc1	10%	21%[0.00184 µM]	-64*	-9%	-26%
c1ccc(C2(N3CCCC3)CCCCC2)cc1	nt	15µM*	nt	nt	13µM*
CCCNC(=O)C1(C)CCCN(Cc2cccc(Oc3ccccc3)c2)C1 (centres undefined)	nt	nt	-8	nt	nt
